Screens from PubChem.
Anthrax LF inh2 – anthrax lethal factor protease inhibition | inhibition, % at 10 µM | AID 588501 | multiplex microsphere protease cleavage assay, LF | 360,000 tested, 0.12% active; further: plate controls were buffer without enzyme for full effect and enzyme alone for no effect
Target sequence (P15917 whole entry, looked up): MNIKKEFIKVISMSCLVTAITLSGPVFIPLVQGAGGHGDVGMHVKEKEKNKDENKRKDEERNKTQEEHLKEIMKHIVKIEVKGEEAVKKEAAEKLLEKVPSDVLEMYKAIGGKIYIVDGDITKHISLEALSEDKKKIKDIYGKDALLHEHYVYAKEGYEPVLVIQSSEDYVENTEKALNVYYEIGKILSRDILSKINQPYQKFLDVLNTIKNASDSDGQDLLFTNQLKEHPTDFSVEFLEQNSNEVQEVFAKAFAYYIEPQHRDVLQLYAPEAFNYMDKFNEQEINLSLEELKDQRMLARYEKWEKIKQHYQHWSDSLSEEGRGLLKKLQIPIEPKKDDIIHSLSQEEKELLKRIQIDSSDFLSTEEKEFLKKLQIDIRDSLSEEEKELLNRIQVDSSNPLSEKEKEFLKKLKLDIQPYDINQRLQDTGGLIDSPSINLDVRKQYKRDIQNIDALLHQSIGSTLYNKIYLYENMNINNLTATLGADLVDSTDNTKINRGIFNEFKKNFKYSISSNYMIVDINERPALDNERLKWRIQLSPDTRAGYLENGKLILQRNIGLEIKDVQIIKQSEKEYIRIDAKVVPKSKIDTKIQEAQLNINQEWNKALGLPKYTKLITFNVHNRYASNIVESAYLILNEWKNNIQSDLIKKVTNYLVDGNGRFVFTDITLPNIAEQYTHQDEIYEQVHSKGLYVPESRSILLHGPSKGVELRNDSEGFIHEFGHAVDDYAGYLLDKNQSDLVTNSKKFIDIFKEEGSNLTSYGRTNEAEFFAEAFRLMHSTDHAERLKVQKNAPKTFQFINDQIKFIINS
BoNT-A LC inh2 – BoNT A light chain protease inhibition | multiplex microsphere protease substrate cleavage, flow cytometry | inhibition, % at 10 µM | 360,000 tested, 0.17% active; further: plate controls were buffer without enzyme for full effect and enzyme alone for no effect
Autofluor counter – compound fluorescence in toxin protease inhibitor counterscreen. 360,000 tested, 3.1% active. fluorescence intensity (test concentration not listed). compound autofluorescence counterscreen, microsphere flow cytometry; stronger effect = higher value; in the data active means fluorescence intensity above about 16000; inconclusive means no clear call, values can overlap the other calls
MazEF act – activators of E. coli MazEF toxin-antitoxin RNase. P0AE70. FAM/BHQ RNA-DNA oligo cleavage fluorescence, 5 h. activation, % at 20 µM. 350,000 tested, 0.32% active; in the data active means activation above about 50%
DUSP3 inh – blocks human VHR1 dual specificity phosphatase. P51452. recombinant VHR phosphatase, pNPP absorbance. inhibition, % at 13.3 µM. 290,000 tested, 0.52% active; in the data active means inhibition above about 50%
BoNT-F LC inh – blocks Botulinum neurotoxin F light chain protease. 360,000 tested, 0.22% active. inhibition, % at 10 µM. Multiplex microsphere protease cleavage assay, flow cytometry; in the data active means inhibition above about 35%, passing the limit was not always enough; inconclusive means no clear call, values can overlap the other calls; further: plate controls were buffer without enzyme for full effect and enzyme alone for no effect
Starred values were filed as active, the others as inactive; ? = inconclusive; nt = not tested or not shown. In the library only some 4.1% were active in any assay of this set; here they are far more common. Unless noted, no stated cut-off is given here; in the data, active means inhibition above about 30%; inconclusive means no clear call, values can overlap the other calls; inactive means below that.

SMILES	Anthrax LF inh2	BoNT-A LC inh2	Autofluor counter	MazEF act	DUSP3 inh	BoNT-F LC inh
COc1cc(/C=C/C(=O)c2ccc(Cl)s2)cc(OC)c1O	6.1	?	21357*	-6.4	35.2	-3.3
O=C(Nc1ccccc1C(=O)NCc1ccco1)c1ccco1	-1.0	-2.5	17328*	-11.0	-19.9	-4.1
Cc1oc(-c2ccccc2F)nc1CS(=O)(=O)CC(=O)NCCCN1CCc2ccccc2C1	-1.1	-0.2	5804	3.1	25.2	-13.4
CCOc1ccccc1NC(=O)CN1CCCCCC1	8.1	2.3	4206	-11.1	16.5	-15.0
CCOC(=O)c1c(N)sc2c(NC(C)=O)cccc12	nt	nt	nt	5.4	7.1	nt
Cc1ccc(C2=NCC(=O)N(CC(=O)N3CCCCC3)c3sc(C)c(C)c32)cc1	-0.3	?	23432*	6.6	1.3	-4.1
CC(=O)N1N=C2c3ccccc3CCC2C1c1cccs1 (stereo not drawn)	-5.6	0.1	6489	7.7	1.1	4.5
C/C(Cl)=C\Cn1c(NCCc2ccccc2)nc2c1c(=O)n(C)c(=O)n2C	-0.1	?	6537	-0.1	-16.6	35.6*
OCCC1CN(Cc2cn[nH]c2C2CCCCC2)CCN1Cc1ccccc1 (stereo not drawn)	-5.4	-0.2	4423	8.1	31.2	-6.3
Cc1ccc2cc(CN(Cc3ccco3)S(=O)(=O)c3c(C)ccc4nsnc34)c(=O)[nH]c2c1	2.4	0.5	8055	6.5	-11.9	-4.8
COc1ccccc1Nc1ncccc1C(=O)NCc1ccccc1	-3.4	-0.6	20309*	18.7	-0.5	-3.4
CCCCNC(=S)N(CCCO)Cc1cc2cc3c(cc2[nH]c1=O)OCCO3	8.5	-5.7	4153	1.4	51.3*	?
CC1(c2ccc(Cl)cc2)NC(=O)N(CC(=O)N2CCN(C(=O)c3cccs3)CC2)C1=O (stereo not drawn)	-1.6	0.2	3724	4.8	nt	6.8
CC(=O)Nc1ccc(/C=C(\C#N)C(=O)NCc2ccccc2)cc1	-0.1	0.2	2668	0.6	-2.9	-3.5
CCCOc1ccc(-c2nc(C#N)c(NCC3CCCO3)o2)cc1 (stereo not drawn)	-2.5	-4.7	24772*	0.1	19.4	-4.4
C(=Cc1c[nH]c2ccccc12)c1nccc2ccccc12	-2.4	1.6	5277	113.1*	nt	-0.8
Cc1cc2cc(CN(CCCO)S(=O)(=O)c3cccc4nsnc34)c(=O)[nH]c2cc1C	1.5	-0.2	22386*	8.8	3.1	2.5
O=C(C1=NN[C@@H]2C(=O)N(c3cccc(C(F)(F)F)c3)C(=O)[C@H]12)c1ccc2ccccc2n1	-2.6	0.8	2689	96.5*	4.0	-1.3
COc1ccc(OC)c(CNc2nc3ccccc3n2CCN2CCCCC2)c1	-2.5	-0.2	16368*	4.3	18.0	-5.7
CCN(CC)c1ccc(C=Nc2ccc(C#N)cc2)c(O)c1	0.5	0.9	2553	-12.7	-18.5	-10.4
COc1ccc(CNC(=O)CNC(=O)N2CC(=O)Nc3ccccc32)cc1	-1.9	-1.0	4628	1.1	6.5	2.3
CN(c1ccccc1)S(=O)(=O)c1cc(C(=O)Nc2ccccc2N2CCOCC2)ccc1Cl	-13.2	-0.3	3898	-5.0	nt	-3.5
Cc1ccc(S(=O)(=O)N2CCCc3cc(NC(=O)c4c(F)cccc4F)ccc32)cc1	2.1	-0.4	4329	5.4	-1.9	14.2
CSc1c(SCc2ccccc2)cnn(-c2ccccc2)c1=O	0.8	5.2	2028	2.8	-3.8	20.6
CCCCC(=O)Nc1ccc2c(c1)nc(CCN1CCN(c3ccccn3)CC1)n2C	-17.6	1.4	3659	1.8	13.9	2.4
SMILES	Anthrax LF inh2	BoNT-A LC inh2	Autofluor counter	MazEF act	DUSP3 inh	BoNT-F LC inh
COC(=O)c1ccc(Cn2cc(Cl)cn2)cc1	3.6	-0.9	3949	2.4	-6.6	-11.3
CSc1nnc2c(n1)OC1(Nc3ccccc3-2)C(=O)Nc2ccccc21 (stereo not drawn)	2.8	-0.1	4690	-4.0	22.2	-1.0
Cn1c(=O)n(CC(=O)NCc2cccnc2)c2ccccc21	-2.4	-2.3	24061*	4.9	9.6	-3.0
O=C(CN1CCN(c2ccccn2)CC1)Nc1ccccc1F	-6.4	-2.5	3305	5.7	57.0*	3.2
Cc1ccccc1N1C(=O)[C@@H]2Cc3ccccc3CN2C1=O	-6.5	?	19296*	3.2	22.1	6.4
COc1cc(CNCCO)ccc1OCC(=O)Nc1ccc(Br)cc1	-0.8	1.9	22933*	1.4	-12.1	-3.4
CCCSc1nnc(CSc2nc3ccccc3s2)n1-c1ccccc1	-3.0	-1.4	17205*	-6.2	18.9	-5.7
CCCCn1c(N)c(N(CC(C)C)C(=O)c2cccc(S(=O)(=O)N(CC)c3ccccc3)c2)c(=O)[nH]c1=O	-1.3	-0.2	4049	-1.0	nt	-3.6
CC(=O)Nc1ccc(OCC(O)CN2CCN(S(=O)(=O)c3ccc(NC(C)=O)cc3)CC2)cc1 (stereo not drawn)	-2.7	0.2	11196	-5.9	-14.9	-4.6
CCCCn1nnnc1C(c1ccccc1)N1CCN(c2c(Cl)cncc2Cl)CC1 (stereo not drawn)	-4.1	-0.7	6085	nt	nt	-1.1
Cc1ccc(S(=O)(=O)N2C[C@@H]3CCCC[C@@H]3[C@@H](C)[C@H]2CC(=O)c2ccccc2)cc1	-13.7	-0.2	3804	2.5	nt	-3.6
O=C1C2C3C=CC(C3)C2C(=O)N1c1cccc(N2C(=O)C3C4C=CC(C4)C3C2=O)n1 (stereo not drawn)	-4.5	0.5	22915*	-5.9	-5.1	-0.9
Cc1cc(CSc2ccc(Cl)cc2)ccc1N	-5.5	-0.5	4142	-6.6	nt	-7.3
O=C(c1ccccc1Br)N1CCN(c2ncccn2)CC1	-5.5	-2.4	3583	8.1	13.9	-8.2
CCC(CC)C(=O)Nc1cccc(C(=O)Nc2ccc(S(=O)(=O)Nc3ccc(C)cc3)cc2)c1	1.1	-0.4	22769*	4.1	17.7	-3.7
COCCN(CCOC)Cc1cc(=O)oc2cc(C)c(Cl)cc12	-0.4	-1.2	4185	nt	nt	1.6
COc1ccc(NC(=O)Nc2ccc(N(C)C)cc2)cc1	-14.1	3.4	18854*	38.5	10.8	-23.6
Cc1nc2ccccc2c(=O)n1-c1ccc([N+](=O)[O-])cc1	-15.8	-2.3	3535	-4.2	7.9	3.2
CCc1cccc2c(C(=O)CSc3nnc(-c4ccoc4C)n3C)c[nH]c12	-3.6	2.6	22498*	1.7	12.0	1.2
CN(C(=O)c1ccc(NC(=O)Cc2ccc(NC(=O)C3CCCN(C(=O)CCc4ccccc4)C3)cc2)cc1)C1CCCC1 (stereo not drawn)	-2.2	-0.5	3875	-2.8	nt	-7.5
COC(=O)c1cc(-c2ccccc2)sc1NC(=O)CN1C(=O)c2ccccc2C1=O	-3.5	?	23511*	-9.9	31.6	-1.6
COc1ccc(-c2c(C)n([O-])c(C)c(C)[n+]2=O)cc1OC	-2.9	-0.7	3706	0.2	-1.9	-22.9
COc1ccc(CNC(=O)CCCCCn2c(SCC#N)nc3cc4c(cc3c2=O)OCO4)cc1	1.5	?	19698*	-37.8	5.6	0.5
O=C(CCc1ccc(S(=O)(=O)N2CCOCC2)cc1)Nc1nc(COc2ccccc2)cs1	-1.2	2.1	22376*	-6.9	30.9	0.0
COc1ccc(-c2cn3c(C)c(C(=O)NC(C)(C)C)sc3n2)cc1	-3.8	0.0	6765	5.8	25.1	-3.6
O=C(O)c1oc2ccccc2c1CSc1ccc(Cl)cc1	-9.5	2.3	3115	-6.4	15.3	9.5
CC1(C)CC(=O)C2=C(C1)OC(N)=C(C#N)C21C(=O)N2CCCc3cccc1c32 (stereo not drawn)	-4.6	0.9	16191*	1.9	1.2	0.6
O=C(c1ccccc1F)c1cn(Cc2ccccc2)c2ccccc12	-2.4	-0.1	22262*	-6.8	24.9	0.0
CN(C)c1ccc(/C=C/C(=O)c2cccc(Br)c2)cc1	34.7*	40.0*	33462*	-632.7	3.8	83.7*
